Reference: PubChem BioAssay (NCI)
“And” between values parts separate entries of the source, which are not always exact repeats. Equal values may be shown once. The panel holds about 83,000 compounds, 20% with a hit somewhere; the sample as a whole holds those more often.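 Method: cells in 96-well plates; compound added at one concentration; 48 h incubation; percent growth measured; values under 10 scored active.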 The source made the active and inactive calls.

What was measured:
Test in all cases: NCI-60 one-dose screen, 48 h (100 = growth as untreated, 0 = no growth, -100 = all killed)
Settings in all cases: 10 µM
HOP-92 NSCLC = tested on: HOP-92 NSCLC
K-562 leukemia = tested on: K-562 leukemia
MALME-3M melanoma = tested on: MALME-3M melanoma
RXF 393 renal = tested on: RXF 393 renal
UACC-257 melanoma = tested on: UACC-257 melanoma
SK-MEL-28 melanoma = tested on: SK-MEL-28 melanoma
SK-MEL-2 melanoma = tested on: SK-MEL-2 melanoma
SN12C renal = tested on: SN12C renal
TK-10 renal = tested on: TK-10 renal
CAKI-1 renal = tested on: CAKI-1 renal
A498 renal = tested on: A498 renal
RPMI-8226 leukemia = tested on: RPMI-8226 leukemia
OVCAR-3 ovarian = tested on: OVCAR-3 ovarian
BT-549 breast = tested on: BT-549 breast
MDA-MB-435 melanoma = tested on: MDA-MB-435 melanoma
HCC-2998 colon = tested on: HCC-2998 colon

Measured: growth

CC1=C(CN(O)C(N)=O)C2=C(C)C3(CC3)[C@@](C)(O)C(=O)C2=C1
active: HOP-92 NSCLC -21.1% | MALME-3M melanoma -39.2% | RXF 393 renal -78.9% | UACC-257 melanoma -14.7% | SK-MEL-28 melanoma -33% | SK-MEL-2 melanoma -47.8% | TK-10 renal -15% | CAKI-1 renal -3.78% | A498 renal -82% | OVCAR-3 ovarian -26.9% | BT-549 breast -24.5% | MDA-MB-435 melanoma -20.2% | HCC-2998 colon -53.2%
inactive: K-562 leukemia 95.4% | SN12C renal 15.4% | RPMI-8226 leukemia 91.5%

CC(C)(O)/C=C/C(=O)[C@](C)(O)[C@H]1[C@H](O)C[C@@]2(C)[C@H]3CC=C4[C@@H](C[C@H](O)C(=O)C4(C)C)[C@]3(C)C(=O)C[C@]12C
active: HOP-92 NSCLC -36.4% | MALME-3M melanoma -28.3% | RXF 393 renal -35.3% | SK-MEL-28 melanoma -7.52% | SK-MEL-2 melanoma -28.2% | SN12C renal 9.22% | TK-10 renal -33% | CAKI-1 renal -60.5% | A498 renal -73.1% | RPMI-8226 leukemia 3.64% | OVCAR-3 ovarian 1% | BT-549 breast -24.5% | MDA-MB-435 melanoma 9.08%
inactive: K-562 leukemia 12.1% | HCC-2998 colon 36.1%

C/C=C/CC(C)C(O)[C@H](NC(=O)[C@@H]1CCCN1C(=O)C(C)(C)NC(=O)CCCCCCC)C(=O)N[C@@](C)(CC)C(=O)N[C@@H](CCC(N)=O)C(=O)N[C@H](CCC(N)=O)C(=O)NC(C)(C)C(=O)NC(C)(C)C(=O)N[C@@H](CCC(N)=O)C(=O)N[C@H](CC(C)C)C(=O)N[C@H](CO)CC(C)C (some centres undefined)
inactive: HOP-92 NSCLC 106% and 29.4% | SK-MEL-2 melanoma 115% and 34% | TK-10 renal 115% and 28.2% | CAKI-1 renal 101% and 28.5% | OVCAR-3 ovarian 113% and 23.8% | HCC-2998 colon 114% and 24%
107% (inactive) and -74.9% (active): SK-MEL-28 melanoma
106% (inactive) and -33.7% (active): UACC-257 melanoma
101% (inactive) and 6.14% (active): K-562 leukemia
112% (inactive) and -10.7% (active): RXF 393 renal
104% (inactive) and -47.4% (active): MDA-MB-435 melanoma
118% (inactive) and -60.9% (active): BT-549 breast
102% (inactive) and 9.5% (active): SN12C renal
active: A498 renal -7.1%
109% (inactive) and -65.1% (active): MALME-3M melanoma
105% (inactive) and -9.85% (active): RPMI-8226 leukemia

C/C=C/CC(C)C(O)[C@H](NC(=O)[C@@H]1CCCN1C(=O)C(C)(C)NC(=O)CCCCCCCCC)C(=O)NC(C)(C)C(=O)N[C@@H](CCC(N)=O)C(=O)N[C@H](CCC(N)=O)C(=O)NC(C)(C)C(=O)NC(C)(C)C(=O)N[C@@H](CCC(N)=O)C(=O)N[C@H](CC(C)C)C(=O)N[C@H](CO)CC(C)C (some centres undefined)
active: HOP-92 NSCLC -16.5% and -24.9% | MALME-3M melanoma -41.5% and -92.4% | RXF 393 renal -54.3% and -73.3% | UACC-257 melanoma -71.9% and -73.2% | SK-MEL-28 melanoma -84.9% and -100% | SK-MEL-2 melanoma -48.1% and -31.4% | SN12C renal 2.83% and -20.9% | A498 renal -48.1% and -26.1% | RPMI-8226 leukemia -13.2% and -31.7% | OVCAR-3 ovarian -18.7% | BT-549 breast -77.4% and -78.3% | MDA-MB-435 melanoma -52.8% and -87.1% | HCC-2998 colon -36.1% and -5.11%
17.6% (inactive) and 1.1% (active): CAKI-1 renal
-50.1% (active) and 18% (inactive): K-562 leukemia
25.8% (inactive) and -4.38% (active): TK-10 renal

COc1cc2c(cc1OC)[C@@H]1N(CC2)C(=O)c2ccccc2[C@@]1(C)C(=O)O
inactive: HOP-92 NSCLC 123% | K-562 leukemia 105% | MALME-3M melanoma 64.6% | RXF 393 renal 127% | UACC-257 melanoma 107% | SK-MEL-28 melanoma 113% | SK-MEL-2 melanoma 109% | SN12C renal 102% | TK-10 renal 107% | CAKI-1 renal 101% | A498 renal 89.4% | RPMI-8226 leukemia 110% | OVCAR-3 ovarian 122% | BT-549 breast 108% | MDA-MB-435 melanoma 103% | HCC-2998 colon 110%
